The values below are quoted from earlier work in PubChem BioAssay AID977610.

About 3,600 (100%) of roughly 3,600 compounds were called active. The limit is not given here; nearly all actives have Ki up to about 18000 µM. So high a share suggests a set chosen from earlier hits. The list shows a part of the results.

This data set in a line: PubChem AID 977610. To be noted: PDB protein-ligand complexes, literature Ki.

On to `ON1CC=CCC1=S`, for which the Ki (protein: Carbonic anhydrase 2 (H94D mutation), PDB entry 4jss) was 500 µM (active).

For the compound `CC(C)(C)n1nc(-c2cccc3ccccc23)c2c(N)ncnc21`, the inhibition constant (Ki) (protein: Aminoglycoside 3'-phosphotransferase AphA1-IAB, PDB entry 4gkh) is 21.5 µM (active).

On to `CC(=O)N[C@@H](CC(=O)O)C(=O)N[C@@H](Cc1ccccc1)[P+](O)(O)C[C@@H](C)C(=O)N[C@@H](C)C(N)=O`, for which, under “protein: Angiotensin Converting Enzyme N domain glycsoylation mutant (Ndom389), PDB entry 3nxq”, the inhibition constant Ki is 0.007 µM (active).

Consider `C[C@H](C[P+](O)(O)[C@H](Cc1ccccc1)NC(=O)[C@H](N)Cc1nn[nH]n1)C(=O)N[C@@H](C)C(N)=O`, for which the Ki (protein: ANGIOTENSIN-CONVERTING ENZYME, PDB entry 4bxk) is 0.0112 µM (active).

For `CC(=O)N[C@@H](CC(C)C)C(=O)N[C@H](C(=O)N[C@@H](Cc1ccccc1)C(=O)N[C@]1(C)CCCCCC/C=C/CCC[C@@](C)(C(=O)N[C@@H](CO)C(=O)N[C@@H](C)C(=O)N[C@@H](C)C(=O)O)NC(=O)[C@H](CC2CCC2)NC(=O)[C@H](CCC(N)=O)NC(=O)[C@H](C)NC(=O)[C@H](Cc2c[nH]c3ccccc23)NC(=O)[C@H](Cc2ccc(O)cc2)NC(=O)[C@H](CCC(=O)O)NC1=O)[C@@H](C)O`, the Ki (protein: Protein Mdm4, PDB entry 4n5t) is 0.007 µM (active).

For the compound `CS[C@H](CCCC1C(=O)NC(N)NC1N)c1ccc(C(=O)N[C@@H](CCC(=O)O)C(=O)O)cc1` (stereo partly drawn), under “protein: Trifunctional purine biosynthetic protein adenosine-3, PDB entry 4ew3”, the Ki was 0.18 µM (active).

Regarding `CS[C@@H](CCCC1C(=O)NC(N)NC1N)c1ccc(C(=O)N[C@@H](CCC(=O)O)C(=O)O)cc1` (stereo partly drawn), the Ki (protein: Trifunctional purine biosynthetic protein adenosine-3, PDB entry 4ew2) is 0.21 µM (active).

Consider `NC(=O)[C@H]1CCCc2c1[nH]c1ccc(Cl)cc21`, for which the inhibition constant Ki (protein: NAD-DEPENDENT PROTEIN DEACETYLASE SIRTUIN-3, MITOCHONDRIAL, PDB entry 4bvb) was 33.4 µM (active).

For `CC(C)N(C[C@H]1O[C@@H](n2cnc3c(N)ncnc32)[C@H](O)[C@@H]1O)C1CC(CCc2nc3ccc(C(C)(C)C)cc3[nH]2)C1` (stereo partly drawn), where the note is “protein: Histone-lysine N-methyltransferase, H3 lysine-79 specific, PDB entry 4hra”, the Ki is 8e-05 µM (active).

With `OC[C@H]1OCC[C@@H](O)[C@H]1O`, for the setting “protein: GALACTOCEREBROSIDASE, PDB entry 4ccd”, the Ki is 32 µM (active).

As for `O=C(O)CCC(=O)O`, for the setting “protein: Delta-1-pyrroline-5-carboxylate dehydrogenase, mitochondrial, PDB entry 4lh2”, the Ki was 58000 µM (active).

As for `N[C@@H](CCCNC(=O)C[P+](O)(O)O)C(=O)O`, the Ki (protein: human ornithine transcarbamylase, PDB entry 1oth) was 0.1 µM (active).

As for `OC[C@@H]1[C@@H](O)[C@H](O)[C@@H](O)[C@@H]1NCc1ccc(Br)cc1`, the Ki (protein: strictosidine glucosidase, PDB entry 3zj8) is 127 µM (active).

Turning to `NC(N)c1ccc([C@H](N)[P+](O)(O)O)cc1`, under “protein: M1 family aminopeptidase, PDB entry 4k5p”, the Ki is 345 µM (active).

For the compound `NC(N)Nc1ccc([C@H](N)[P+](O)(O)O)cc1`, where the note is “protein: M1 family aminopeptidase, PDB entry 4k5n”, the Ki was 127 µM (active).

Turning to `N[C@@H](c1ccc(-n2cccn2)cc1)[P+](O)(O)O`, the Ki is 104 µM (active) (protein: M1 family aminopeptidase, PDB entry 4k5o) and 0.011 µM (active) (protein: M17 leucyl aminopeptidase, PDB entry 4k3n).

As for `NC(N)Nc1ccc(C=O)cc1`, the Ki (protein: Bovine beta trypsin, PDB entry 1gbt) is 10000 µM (active).

In the case of `C=CCNC(=O)[C@@H](NC(=O)[C@@](O)(CCCN(Cc1ccc(-c2cccs2)cc1)NC(=O)[C@@H](NC(=O)OC)C(C)(C)C)Cc1ccc(CC=C)cc1)C(C)C`, the Ki (protein: HIV-1 protease, PDB entry 4cpr) is 0.035 µM (active).

Turning to `CCCNC(=O)[C@@H](NC(=O)[C@@](O)(CCCN(Cc1ccc(-c2ccncc2)cc1)NC(=O)[C@@H](NC(=O)OC)C(C)(C)C)Cc1ccc(CCC)cc1)C(C)C`, the Ki (protein: HIV-1 protease, PDB entry 4cp7) was 0.0078 µM (active).

For `C=CCNC(=O)[C@@H](NC(=O)[C@@](O)(CCCN(Cc1ccc(-c2cccnc2)cc1)NC(=O)[C@@H](NC(=O)OC)C(C)(C)C)Cc1ccc(CC=C)cc1)C(C)C`, the Ki (protein: HIV-1 protease, PDB entry 4cpq) was 0.018 µM (active).

As for `C=CCNC(=O)[C@@H](NC(=O)[C@@](O)(CCCN(Cc1ccc(Br)cc1)NC(=O)[C@@H](NC(=O)OC)C(C)(C)C)Cc1ccccc1)C(C)(C)C`, the Ki (protein: PROTEASE, PDB entry 3zps) was 0.005 µM (active).

Turning to `CC1=C(C(=O)O)N[C@@H]([C@@H](C=O)NC(=O)Cc2cccs2)SC1`, the Ki (protein: Carboxylesterases, PDB entry 4ivk) is 140 µM (active).

In the case of `Cc1cc(C)nc(N)n1`, the Ki (protein: PDE10A2, PDB entry 4llx) was 1300 µM (active).

In the case of `CNc1nc2cc3nc[nH]c(=O)c3cc2[nH]1`, the Ki was 2.9 µM (active) (protein: Queuine tRNA-ribosyltransferase, PDB entry 3GEV) and 4.1 µM (active) (protein: Queuine tRNA-ribosyltransferase, PDB entry 3V0Y).

Take `CC[C@H]1NC(=O)[C@H](CCCNC(N)N)NC(=O)CNC(=O)[C@H](CCCNC(N)N)NC(=O)[C@@H]2CSCc3cc(cc(c3)CSC[C@@H](C(=O)NCC(N)=O)NC(=O)[C@H](C)NC(=O)[C@H](CO)NC1=O)CSC[C@H](NC(=O)[C@H](C)N)C(=O)N[C@@H](CO)C(=O)N[C@@H](CCCNC(N)N)C(=O)N[C@@H](Cc1ccc(O)cc1)C(=O)N[C@@H](CCC(=O)O)C(=O)N[C@@H](C(C)C)C(=O)N[C@@H](CC(=O)O)C(=O)N2`: the Ki (protein: Urokinase-type plasminogen activator (C299A, N322Q mutation), PDB entry 4jk6) was 0.064 µM (active).

For the compound `CC(C)[C@@H]1NC(=O)[C@H](CCC(=O)O)NC(=O)[C@H](Cc2ccc(O)cc2)NC(=O)[C@H](CCCNC(N)N)NC(=O)[C@H](CO)NC(=O)[C@@H](NC(=O)[C@H](C)N)CSCc2cc3cc(c2)CSC[C@H](NC(=O)[C@H](CC(=O)O)NC1=O)C(=O)N[C@@H](CCCNC(N)N)C(=O)NCC(=O)N[C@@H](CCCNC(N)N)C(=O)N[C@H](CO)C(=O)N[C@@H](CO)C(=O)N[C@@H](C)C(=O)N[C@H](C(=O)NCC(N)=O)CSC3`, where the note is “protein: Urokinase-type plasminogen activator (C122A, N145Q mutation), PDB entry 4jk5”, the Ki was 0.028 µM (active).

In general, Ki refers to the equilibrium dissociation constant of an inhibitor or competing ligand from its target.
